Results on eleven compounds are retold here after PubChem BioAssay (Tox21).

Records with an inconclusive call do not appear. The source made the active and inactive calls. Unless noted, calls follow the shape of the dose curve; as a rule, active = well fitted curve in the direction sought with a large enough effect in the repeat runs; inconclusive = weak or mixed curves; inactive = no such curve, though single readings can be large; an effect the other way counts as inactive or inconclusive.

Assay [1] deals with Aryl hydrocarbon receptor (Homo sapiens) (UniProt P35869). In words: qHTS assay to identify small molecule that activate the aryl hydrocarbon receptor (AhR) signaling pathway (AID 743085). Also: nearly all actives have a fitted effect of over 15% in size. Also: potency is read from the fitted curve at half-maximal effect.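 As to activation: HG2L7.5c1 human HepG2 liver cells with stably integrated DRE-driven firefly reporter; series mostly up to about 70 µM.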 In a few lines:
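HepG2 cells (HG2L7.5c1) stably carrying a firefly luciferase reporter driven by 20 dioxin responsive elements were exposed to compound for 24 h at 37C after a 5 h settling period; luminescence rise (ONE-Glo) indicated activation.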
(In general: Quantitative high-throughput screening tests each substance at several concentrations.)

Assay [2] is described as follows: qHTS assay to identify small molecule that activate the aryl hydrocarbon receptor (AhR) signaling pathway - cell viability counter screen (AID 743086). Also: nearly all actives have a fitted effect of over 45% in size. Also: potency is read from the fitted curve at half-maximal effect. In a few lines: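 Cytotoxicity counter screen: CellTiter-Fluor signal (30 min, 37 C) in 4000 HepG2 cells/well carrying the DRE-luciferase reporter, following 24 h compound exposure at 37 C.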
Assay [3] is described as follows: qHTS assay to identify small molecule antagonists of the peroxisome proliferator-activated receptor gamma (PPARg) signaling pathway - cell viability counter screen (AID 743194). Also: nearly all actives have a fitted effect of over 55% in size. Also: potency is read from the fitted curve at half-maximal effect. Put shortly:
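Viability was measured as CellTiter-Glo luminescence in GeneBLAzer PPARg UAS-bla HEK293H cells. These cells had been exposed 17 h at 37 C to compounds together with rosiglitazone at 50 nM final, with the beta-lactamase readout taken in the same wells.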

Assay [4] can be described thus: qHTS assay for small molecule agonists of the antioxidant response element (ARE) signaling pathway - cell viability counter screen (AID 743203; calls by dose curve; also: nearly all actives have a fitted effect of over 55% in size; also: potency is read from the fitted curve at half-maximal effect). Put shortly: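 Following 16 hrs of compound treatment at 37C, HepG2 cells with an ARE-controlled beta-lactamase gene were lysed with CellTiter-Glo. Luminescence was read after 30 min at room temperature.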
The nature of assay [5]: qHTS assay for small molecule activators of the heat shock response signaling pathway - cell viability counter screen (AID 743209). Also: nearly all actives have a fitted effect of over 50% in size. Put shortly: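 Readout: CellTiter-Glo luminescence, 30 min at room temperature. System: HSE-bla HeLa cells, 1500/well, plated overnight. Treatment: compounds in DMSO, 5 h at 37 C.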
Assay [6] can be described thus: qHTS assay for small molecule activators of the heat shock response signaling pathway (AID 743210; active = well fitted activation curve with a large enough effect in the signal ratio in the repeat runs, with a control signal flat, not every such curve was filed as active; the % refers to the signal ratio;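 also: HeLa cells with beta-lactamase reporter driven by heat shock elements; series mostly up to about 63 µM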). Put shortly: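 HeLa HSE-bla cells, overnight plating; cpd in DMSO 5 h, 37 C; LiveBLAzer B/G FRET substrate 2.5 h RT; fluorescence intensity read.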
Assay [7] in a line: qHTS assay to identify small molecule agonists of the peroxisome proliferator-activated receptor delta (PPARd) signaling pathway - cell viability counter screen (AID 743211). Also: nearly all actives have a fitted effect of over 55% in size. Also: potency is read from the fitted curve at half-maximal effect. Put shortly:
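PPARd-bla HEK293H cells (UAS-beta-lactamase reporter) were treated with compounds for 17 h at 37 C. Viability was then read in the same wells by CellTiter-Glo luminescence after 30 min at room temperature.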

Assay [8] deals with Peroxisome proliferator-activated receptor delta (Homo sapiens) (UniProt Q03181). In words: qHTS assay to identify small molecule agonists of the peroxisome proliferator-activated receptor delta (PPARd) signaling pathway (AID 743212; calls by dose curve). In a few lines:
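HEK293H PPARd-bla cells; 5 h preincubation 37 C/5% CO2; compound (DMSO) 37 C; LiveBLAzer B/G FRET substrate 2 h RT; fluorescence intensity.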

Assay [9] in a line: qHTS assay to identify small molecule antagonists of the peroxisome proliferator-activated receptor delta (PPARd) signaling pathway - cell viability counter screen (AID 743213). Also: nearly all actives have a fitted effect of over 50% in size. In a few lines:
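Agonist-stimulated (L165041, 300 nM final) HEK293H PPARd UAS-bla cells are exposed to compounds for 17 h at 37 C, and ATP-based luminescence (CellTiter-Glo) from the same wells reports cytotoxicity.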

Assay [10] has as its target Peroxisome proliferator-activated receptor delta (Homo sapiens) (UniProt Q03181). In words: qHTS assay to identify small molecule antagonists of the peroxisome proliferator-activated receptor delta (PPARd) signaling pathway (AID 743215; active = well fitted inhibition curve with a large enough effect in the signal ratio in the repeat runs, not every such curve was filed as active; the % refers to the signal ratio; also: potency is read from the fitted curve at half-maximal effect). Put shortly: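 HEK293H UAS-bla, PPARd; agonist L165041 300 nM final with cpd in DMSO; 37 C 17 h; FRET substrate, RT 2 h; fluorescence intensity.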

Assay [11] addresses Bile acid receptor (Homo sapiens) (UniProt Q96RI1). In words: qHTS assay to identify small molecule antagonists of the farnesoid-X-receptor (FXR) signaling pathway (AID 743217; active = well fitted inhibition curve with a large enough effect in the signal ratio in the repeat runs, not every such curve was filed as active; the % refers to the signal ratio). Put shortly: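 GeneBLAzer FXR-UAS-bla HEK 293T, CDCA-stimulated (50 uM final). Compound treatment 16 h, 37 °C. Detection: beta-lactamase cleavage of B/G FRET substrate, fluorescence.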
Assay [12] can be described thus: qHTS assay to identify small molecule agonists of the farnesoid-X-receptor (FXR) signaling pathway - cell viability counter screen (AID 743218). Also: nearly all actives have a fitted effect of over 45% in size. Also: potency is read from the fitted curve at half-maximal effect. In a few lines: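 Parallel cytotoxicity test: compound-treated (16 h, 37 C) HEK 293T FXR-bla reporter cells were lysed with CellTiter-Glo and luminescence recorded.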
Assay [13] addresses Bile acid receptor (Homo sapiens) (UniProt Q96RI1). In words: qHTS assay to identify small molecule agonists of the farnesoid-X-receptor (FXR) signaling pathway (AID 743220; active = well fitted activation curve with a large enough effect in the signal ratio in the repeat runs, not every such curve was filed as active; the % refers to the signal ratio). Put shortly: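 Beta-lactamase reporter under UAS control in GeneBLAzer FXR HEK 293T cells (5000/well) measured with LiveBLAzer FRET substrate after 2 h at room temperature. Compound exposure lasted 16 h at 37C.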

Assay [14] is described as follows: qHTS assay to identify small molecule antagonists of the farnesoid-X-receptor (FXR) signaling pathway - cell viability counter screen (AID 743221; active = well fitted cell-killing curve with a large enough effect in the repeat runs, not every such curve was filed as active; also: nearly all actives have a fitted effect of over 50% in size; also: potency is read from the fitted curve at half-maximal effect). In a few lines: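 FXR-UAS-bla HEK 293T cells were treated with test compounds plus chenodeoxycholic acid (50 uM final) for 16 h at 37 C. Cell viability in the same wells was then read as CellTiter-Glo luminescence after 30 min at room temperature.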

Assay [15] deals with Vitamin D3 receptor (Homo sapiens) (UniProt P11473). Put plainly: qHTS assay to identify small molecule agonists of the vitamin D receptor (VDR) signaling pathway (AID 743222; calls by dose curve). In a few lines:
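In VDR-bla cells, compound-induced beta-lactamase expression is quantified by FRET substrate fluorescence. Treatment lasts 16 h at 37C; substrate develops 2 h at room temperature.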

For assay [16] the target is unchanged. In words: qHTS assay to identify small molecule antagonists of the vitamin D receptor (VDR) signaling pathway (AID 743223; active = well fitted inhibition curve with a large enough effect in the signal ratio in the repeat runs, not every such curve was filed as active; the % refers to the signal ratio). Put shortly: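 VDR-bla cells were plated, incubated 4 h at 37C, then given compound and 1alpha,25-dihydroxyvitamin D3 (3 nM final). After 16 h at 37C, LiveBLAzer B/G FRET substrate was added for 2 h at room temperature and fluorescence read.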

Assay [17] in a line: qHTS assay to identify small molecule agonists of the vitamin D receptor (VDR) signaling pathway - cell viability counter screen (AID 743224). Also: nearly all actives have a fitted effect of over 50% in size. Also: potency is read from the fitted curve at half-maximal effect. In a few lines: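 Plated VDR-bla cells (4 h, 37C) received compound, incubated 16 h, then LiveBLAzer substrate 2 h RT; CellTiter-Glo added afterwards, luminescence read at 30 min.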
Assay [18] can be described thus: qHTS assay for small molecule agonists of the antioxidant response element (ARE) signaling pathway (AID 743202; active = well fitted activation curve with a large enough effect in the signal ratio in the repeat runs, not every such curve was filed as active; the % refers to the signal ratio; also: potency is read from the fitted curve at half-maximal effect). Put shortly:
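Quantitative high-throughput format in HepG2 cells bearing an integrated ARE-beta-lactamase reporter. Compound exposure lasted 16 h at 37 C, and fluorescence was read 2 h after adding LiveBLAzer B/G substrate at room temperature.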

Chain of Vitamin D3 receptor (Homo sapiens) (P11473 whole entry, looked up): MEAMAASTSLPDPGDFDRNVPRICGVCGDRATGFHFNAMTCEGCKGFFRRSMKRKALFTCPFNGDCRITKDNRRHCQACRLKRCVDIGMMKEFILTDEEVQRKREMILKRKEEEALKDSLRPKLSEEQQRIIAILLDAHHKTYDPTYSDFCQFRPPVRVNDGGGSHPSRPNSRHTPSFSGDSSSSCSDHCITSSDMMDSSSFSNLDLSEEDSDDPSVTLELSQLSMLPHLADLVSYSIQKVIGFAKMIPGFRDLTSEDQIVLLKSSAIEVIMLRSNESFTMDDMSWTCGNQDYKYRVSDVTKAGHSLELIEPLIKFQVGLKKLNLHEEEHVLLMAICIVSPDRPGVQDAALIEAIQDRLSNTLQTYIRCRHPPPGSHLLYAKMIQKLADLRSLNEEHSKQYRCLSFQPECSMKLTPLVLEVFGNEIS
Chain of Peroxisome proliferator-activated receptor delta (Homo sapiens) (Q03181 whole entry, looked up): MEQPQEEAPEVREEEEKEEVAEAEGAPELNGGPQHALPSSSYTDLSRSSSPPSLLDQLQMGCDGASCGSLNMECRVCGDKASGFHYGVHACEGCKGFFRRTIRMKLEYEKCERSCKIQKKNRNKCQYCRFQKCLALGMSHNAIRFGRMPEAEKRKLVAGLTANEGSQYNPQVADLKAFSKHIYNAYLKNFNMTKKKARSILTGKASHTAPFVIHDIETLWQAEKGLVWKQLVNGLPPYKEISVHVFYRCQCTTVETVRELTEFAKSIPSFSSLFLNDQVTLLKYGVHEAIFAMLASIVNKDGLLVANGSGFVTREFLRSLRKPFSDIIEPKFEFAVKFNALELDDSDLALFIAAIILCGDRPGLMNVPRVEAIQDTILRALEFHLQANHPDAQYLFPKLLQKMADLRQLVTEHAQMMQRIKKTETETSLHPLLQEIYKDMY
Chain of Aryl hydrocarbon receptor (Homo sapiens) (P35869 whole entry, looked up): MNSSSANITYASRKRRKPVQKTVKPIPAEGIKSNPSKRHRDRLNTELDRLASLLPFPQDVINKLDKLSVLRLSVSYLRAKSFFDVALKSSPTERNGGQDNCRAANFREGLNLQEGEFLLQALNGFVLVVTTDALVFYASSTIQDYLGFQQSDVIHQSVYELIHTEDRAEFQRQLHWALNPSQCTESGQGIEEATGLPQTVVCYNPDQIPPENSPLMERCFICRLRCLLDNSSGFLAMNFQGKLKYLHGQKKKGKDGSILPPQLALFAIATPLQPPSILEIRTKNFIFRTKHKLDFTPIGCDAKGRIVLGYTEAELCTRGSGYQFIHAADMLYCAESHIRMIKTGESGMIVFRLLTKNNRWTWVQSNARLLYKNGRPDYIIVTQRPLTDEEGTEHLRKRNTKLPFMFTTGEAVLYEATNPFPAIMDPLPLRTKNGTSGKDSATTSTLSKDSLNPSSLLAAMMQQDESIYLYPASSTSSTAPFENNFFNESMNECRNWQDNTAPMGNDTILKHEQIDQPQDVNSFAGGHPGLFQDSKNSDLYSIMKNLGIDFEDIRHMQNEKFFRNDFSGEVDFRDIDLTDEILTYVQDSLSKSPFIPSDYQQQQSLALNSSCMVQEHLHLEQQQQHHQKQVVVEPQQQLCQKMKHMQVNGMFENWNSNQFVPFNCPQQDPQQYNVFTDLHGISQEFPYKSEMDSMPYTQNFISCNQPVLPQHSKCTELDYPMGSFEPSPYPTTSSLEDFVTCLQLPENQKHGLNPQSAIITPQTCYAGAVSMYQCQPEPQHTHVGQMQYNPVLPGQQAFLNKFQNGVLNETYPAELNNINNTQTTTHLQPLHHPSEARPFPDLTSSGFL
Chain of Bile acid receptor (Homo sapiens) (Q96RI1 whole entry, looked up): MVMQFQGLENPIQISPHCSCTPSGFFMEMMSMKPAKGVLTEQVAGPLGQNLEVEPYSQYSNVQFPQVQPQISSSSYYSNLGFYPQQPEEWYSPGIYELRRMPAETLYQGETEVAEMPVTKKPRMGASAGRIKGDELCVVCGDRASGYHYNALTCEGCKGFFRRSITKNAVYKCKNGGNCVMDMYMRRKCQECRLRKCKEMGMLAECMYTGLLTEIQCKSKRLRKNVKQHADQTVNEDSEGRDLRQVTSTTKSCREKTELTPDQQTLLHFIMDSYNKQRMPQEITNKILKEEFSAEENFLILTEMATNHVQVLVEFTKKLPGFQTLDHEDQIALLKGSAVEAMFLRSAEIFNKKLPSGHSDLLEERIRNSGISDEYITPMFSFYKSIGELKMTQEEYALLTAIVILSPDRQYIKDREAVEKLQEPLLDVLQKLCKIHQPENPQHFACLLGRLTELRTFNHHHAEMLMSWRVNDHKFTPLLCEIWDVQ

Consider `CCOC(=O)OC(C)OC(=O)[C@@H]1N2C(=O)[C@@H](NC(=O)[C@H](N)c3ccccc3)[C@H]2SC1(C)C` (stereo partly specified), for which the Potency entry in assay [1], in assay [2], in assay [3], in [4], in assay [5] and in assay [6] was “inactive” each time. Also, the Potency result in assay [7], in [8], in assay [9], in assay [10], in assay [11] and in assay [12] was “inactive” throughout. The Potency entry in assay [13], in [14], in assay [15], in assay [16] and in assay [17] was “inactive” in each case.

For the compound `C/C=C\C/C=C/CCCCCCCCOC(C)=O`, the Potency entry in assay [1], in assay [2], in assay [3], in assay [4], in assay [5] and in assay [7] was “inactive” each time. Besides, the Potency entry in [8], in [9], in assay [13] and in [14] was “inactive” each time.

As for `COc1cc(Nc2c(C#N)cnc3cc(OCCCN4CCN(C)CC4)c(OC)cc23)c(Cl)cc1Cl`, the Potency result in assay [1], in assay [5] and in assay [15] was “inactive” each time. The Potency is 13.3 µM (active) in assay [2]; 21.1 µM (active) in [3]; 18.8 µM (active) in [4]; 26.6 µM (active) in assay [7]; 13.3 µM (active) in assay [12]; 26.6 µM (active) in [14].

Take `O=C1C(=O)c2ccccc2C(O)=C1C1CCC(c2ccc(Cl)cc2)CC1` (stereo unspecified): the Potency in assay [1] was 4.03 µM (active). Moreover, the Potency entry in assay [2], in assay [5], in assay [9], in [11], in [13] and in [16] was “inactive” in each case.

For the compound `C[C@@H]1CC(=O)NN=C1c1ccc(NN=C(C#N)C#N)cc1`, the Potency was 15 µM (active) in assay [1] and 26.6 µM (active) in assay [2]. The Potency result in [3], in assay [4], in assay [5], in assay [7], in assay [9] and in [12] was “inactive” in each case. Also, the Potency entry in assay [14] and in assay [17] was “inactive” in each case.

In the case of `C=Cc1ccc(S(=O)(=O)O)cc1`, the Potency result in assay [1], in assay [2], in [5], in [7], in assay [10] and in assay [16] was “inactive” throughout.

Take `CCOC(=O)c1ccc(C#Cc2ccc3c(c2)C(C)(C)CCS3)nc1`: the Potency result in [1], in [2], in assay [3], in assay [4], in [5] and in assay [9] was “inactive” throughout. Besides, the Potency result in [12], in assay [14] and in assay [17] was “inactive” throughout. The Potency in assay [18] is 26.6 µM (active).

With `CCC1(CO)COCOC1`, the Potency result in [1], in [2], in assay [3], in assay [4], in [5] and in assay [7] was “inactive” in each case. Also, the Potency entry in assay [8], in assay [10], in assay [12], in [14] and in assay [15] was “inactive” in each case.

Take `Cc1ccc2c(Br)cc(Br)c(O)c2n1`: the figures for the Potency in assay [1] and in [3] were 13.3 µM (active) and 23.7 µM (active), respectively. Moreover, the Potency entry in assay [2], in assay [4], in [5], in assay [7], in [8] and in assay [9] was “inactive” in each case. Besides, the Potency entry in [12], in assay [14], in assay [15], in assay [16] and in assay [17] was “inactive” in each case.

Turning to `Oc1ccc(Cl)c2cccnc12`, the Potency in assay [1] is 11.9 µM (active); in [18], 23.7 µM (active); in assay [7] it was 0.596 µM (active); in assay [10] it was 1.06 µM (active); in [17], 0.376 µM (active). Moreover, the Potency result in [2], in assay [4], in assay [5], in assay [12], in assay [13] and in [14] was “inactive” each time.

Turning to `CC(C)C=O`, the Potency entry in assay [1], in assay [2], in [3], in assay [4], in assay [5] and in [7] was “inactive” in each case. The Potency result in assay [9], in [12], in assay [14], in [15], in assay [16] and in assay [17] was “inactive” each time.
